In PubChem BioAssay (EPA / NIEHS) one finds outcome and AC50 data, which are given here for 7 compounds.

Read-out in test [1]: Human Leukocyte Antigen - DR isotype (HLADR), HLA-DRA (gene 3122)
Kind of test: BSK_BE3C_HLADR: BioMAP Diversity Plus: BE3C Assay for Human Leukocyte Antigen - DR isotype (HLADR) Biomarker Activity (AID 2283032). To be noted: primary human bronchial epithelial cells; actives raise or lower the signal. In a few lines:
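Human primary bronchial epithelial cells in the BE3C system were exposed to chemicals for 24 h, after which HLA-DR levels were quantified by ELISA. Activity was fitted bidirectionally, gain or loss of signal, against DMSO as negative control and baseline.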

Read-out in test [2]: Vascular cell adhesion molecule 1 (VCAM1), VCAM1 (gene 7412)
The test can be described thus: BSK_4H_VCAM1: BioMAP Diversity Plus: 4H Assay for Vascular cell adhesion molecule 1 (VCAM1) Biomarker Activity (AID 2283033).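 As to outcome: cell-surface VCAM-1 protein measured by ELISA.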 To be noted: primary human endothelial cells (HUVEC); actives raise or lower the signal. In a few lines: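 Primary human umbilical vein endothelial cells were exposed to chemicals for 24 h, after which VCAM-1 was quantified by ELISA. Responses were fitted bidirectionally against DMSO as negative control and activity baseline.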

Read-out in test [3]: Interferon-gamma inducible Protein 10 (IP10), CXCL10 (gene 3627)
The test can be described thus: BSK_BE3C_IP10: BioMAP Diversity Plus: BE3C Assay for Interferon-gamma inducible Protein 10 (IP10) Biomarker Activity (AID 2283034). The note with it: primary human bronchial epithelial cells; actives raise or lower the signal. In a few lines: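 Human primary bronchial epithelial cells were exposed to chemicals for 24 hours, after which IP-10 levels were measured by ELISA. Data were fitted bidirectionally against DMSO, which served as the negative control and activity baseline.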

Read-out in test [4]: Monokine induced gamma interferon (MIG), CXCL9 (gene 4283)
The test can be described thus: BSK_BE3C_MIG: BioMAP Diversity Plus: BE3C Assay for Monokine induced gamma interferon (MIG) Biomarker Activity (AID 2283035).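 Also: MIG protein measured by ELISA in BE3C cultures after 24 h of dosing.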 The note with it: primary human bronchial epithelial cells; actives raise or lower the signal. The method in brief:
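ELISA read-out of MIG in human lung bronchial epithelial primary cultures, 24 h post-dosing. Bidirectional curve fit vs DMSO baseline.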

Read-out in test [5]: Plasminogen activator inhibitor-1 (PAI1), SERPINE1 (gene 5054)
The test can be described thus: BSK_BE3C_PAI1: BioMAP Diversity Plus: BE3C Assay for Plasminogen activator inhibitor-1 (PAI1) Biomarker Activity (AID 2283037). To be noted: primary human bronchial epithelial cells; actives raise or lower the signal. The method in brief:
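Human primary bronchial epithelial cells were exposed to chemical for 24 h, then PAI-1 was quantified by ELISA. Activity was fitted bidirectionally relative to the DMSO negative control baseline.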

Read-out in test [6]: urokinase plasminogen activator (uPA), PLAU (gene 5328)
Kind of test: BSK_BE3C_uPA: BioMAP Diversity Plus: BE3C Assay for urokinase plasminogen activator (uPA) Biomarker Activity (AID 2283038).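 Also: uPA protein level quantified by ELISA in cell cultures; uPA read one day after compound addition.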 The note with it: primary human bronchial epithelial cells; actives raise or lower the signal. The method in brief:
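Bronchial epithelial cells (human, primary); chemical 24 h; uPA by ELISA; bidirectional fit vs DMSO. SRB (0.1%, after 10% TCA fixation, 560 nm) in parallel cultures for cytotoxicity.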

Read-out in test [7]: Urokinase-type plasminogen activator receptor (uPAR), PLAUR (gene 5329)
Kind of test: BSK_BE3C_uPAR: BioMAP Diversity Plus: BE3C Assay for Urokinase-type plasminogen activator receptor (uPAR) Biomarker Activity (AID 2283039).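 Also: cells exposed to compound for one day before measurement.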 The note with it: primary human bronchial epithelial cells; actives raise or lower the signal. The method in brief:
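Primary human bronchial epithelial cells were dosed with chemical and harvested 24 h later; uPAR was quantified by ELISA. Activity was fitted bidirectionally against DMSO as negative control and baseline.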

Read-out in test [8]: Interleukin-6 (IL6), IL6 (gene 3569)
Kind of test: BSK_CASM3C_IL6: BioMAP Diversity Plus: CASM3C Assay for Interleukin-6 (IL6) Biomarker Activity for (AID 2283040). The note with it: primary human coronary artery smooth muscle cells; actives raise or lower the signal.

Read-out in test [9]: Tissue plasminogen activator (tPA), PLAT (gene 5327)
Kind of test: BSK_BE3C_tPA: BioMAP Diversity Plus: BE3C Assay for Tissue plasminogen activator (tPA) Biomarker Activity (AID 2283041).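 As to outcome: tPA level quantified by ELISA one day after compound addition.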 The note with it: primary human bronchial epithelial cells; actives raise or lower the signal. The method in brief:
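Human primary bronchial epithelial cells were dosed with chemical and tPA biomarker levels measured by ELISA 24 hours later. Activity was fitted bidirectionally against DMSO as negative control and baseline.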

Read-out in test [10]: Interleukin-8 (IL8), CXCL8 (gene 3576)
Kind of test: BSK_CASM3C_IL8: BioMAP Diversity Plus: CASM3C Assay for Interleukin-8 (IL8) Biomarker Activity (AID 2283042).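 Also: IL-8 protein level quantified by ELISA.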 The note with it: primary human coronary artery smooth muscle cells; actives raise or lower the signal.

Read-out in test [11]: Human Leukocyte Antigen - DR isotype (HLADR), HLA-DRA (gene 3122)
The test can be described thus: BSK_CASM3C_HLADR: BioMAP Diversity Plus: CASM3C Assay for Human Leukocyte Antigen - DR isotype (HLADR) Biomarker Activity (AID 2283043).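 Also: cell-surface HLA-DR protein level quantified by ELISA.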 The note with it: primary human coronary artery smooth muscle cells; actives raise or lower the signal.

Read-out in test [12]: Macrophage colony-stimulating factor (MCSF), CSF1 (gene 1435)
Kind of test: BSK_CASM3C_MCSF: BioMAP Diversity Plus: CASM3C Assay for Macrophage colony-stimulating factor (MCSF) Biomarker Activity (AID 2283044).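 Also: M-CSF protein amount quantified by ELISA after 24 h exposure.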 The note with it: primary human coronary artery smooth muscle cells; actives raise or lower the signal.

Read-out in test [13]: Low-density lipoprotein receptor (LDLR), LDLR (gene 3949)
The test can be described thus: BSK_CASM3C_LDLR: BioMAP Diversity Plus: CASM3C Assay for Low-density lipoprotein receptor (LDLR) Biomarker Activity (AID 2283045).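 Also: LDLR protein level on the cell surface quantified by ELISA.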 To be noted: primary human coronary artery smooth muscle cells; actives raise or lower the signal.

Read-out in test [14]: Monocyte Chemoattractant Protein-1 (MCP1), CCL2 (gene 6347)
Kind of test: BSK_CASM3C_MCP1: BioMAP Diversity Plus: CASM3C Assay for Monocyte Chemoattractant Protein-1 (MCP1) Biomarker Activity (AID 2283046).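 Also: MCP-1 level quantified by ELISA 24 h after dosing.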 The note with it: primary human coronary artery smooth muscle cells; actives raise or lower the signal.

Test [15] can be described thus: BSK_CASM3C_Proliferation: Cell Proliferation Assessment in the BioMAP Diversity Plus: CASM3C Assay (AID 2283047).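 Also: sulforhodamine B total protein stain as relative cell number at 560 nm; sub-confluent cells exposed 48 h before staining; fitted both ways against DMSO so gain or loss of cell number.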 The note with it: primary human coronary artery smooth muscle cells.
Read-out in test [16]: Monokine induced gamma interferon (MIG), CXCL9 (gene 4283)
Kind of test: BSK_CASM3C_MIG: BioMAP Diversity Plus: CASM3C Assay for Monokine induced gamma interferon (MIG) Biomarker Activity (AID 2283048). The note with it: primary human coronary artery smooth muscle cells; actives raise or lower the signal.

Read-out in test [17]: serum amyloid A (SAA), SAA1 (gene 6288)
Kind of test: BSK_CASM3C_SAA: BioMAP Diversity Plus: CASM3C Assay for serum amyloid A (SAA) Biomarker Activity (AID 2283049).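 Also: SAA protein level quantified by ELISA.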 To be noted: primary human coronary artery smooth muscle cells; actives raise or lower the signal.

Test [18] is described as follows: BSK_CASM3C_SRB: Viability Assessment in the BioMAP Diversity Plus: CASM3C Assay (AID 2283050).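 Also: total protein by SRB staining as cytotoxicity measure in parallel cultures.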 The note with it: primary human coronary artery smooth muscle cells.
Read-out in test [19]: Thrombomodulin, THBD (gene 7056)
Kind of test: BSK_CASM3C_Thrombomodulin: BioMAP Diversity Plus: CASM3C Assay for Thrombomodulin Biomarker Activity (AID 2283051).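 Also: thrombomodulin protein level measured by ELISA 24 h after dosing.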 The note with it: primary human coronary artery smooth muscle cells; actives raise or lower the signal.

Read-out in test [20]: Transforming growth factor beta 1 (TGFb1), TGFB1 (gene 7040)
Kind of test: BSK_BE3C_TGFb1: BioMAP Diversity Plus: BE3C Assay for Transforming growth factor beta 1 (TGFb1) Biomarker Activity (AID 2283036). To be noted: primary human bronchial epithelial cells; actives raise or lower the signal. In a few lines: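 Human primary bronchial epithelial cells (BE3C system) were dosed with chemical and TGF-b1 levels measured by ELISA at 24 h. Activity was fitted bidirectionally relative to DMSO negative control as baseline.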

Calls of active or inactive are those of the source. The calls were made as follows: active = hit-call score of the fitted dose curve at least 0.9, where 1 is the maximum; inactive = score below 0.9.

`COc1ccc(S(=O)(=O)N2C(=O)[C@@](c3ccccc3OC)(N3C[C@H](O)C[C@H]3C(=O)N(C)C)c3cc(Cl)ccc32)c(OC)c1`: the outcome in test [1], in [2], in test [3], in test [4], in test [5] and in [6] was inactive. In addition, the result in test [7], in test [8], in [9], in [10], in test [11] and in test [12] was inactive. Moreover, the outcome in [13], in test [14], in test [15], in [16], in [17] and in [18] was inactive. The result in [19] was inactive.

`C[Si]1(C)O[Si](C)(C)O[Si](C)(C)O[Si](C)(C)O1`: the outcome in test [1], in [3], in [4], in test [20], in [5] and in [6] was inactive. Also, the result in [7], in [8], in [9], in [10], in test [11] and in test [12] was inactive. For the same compound, the outcome in test [13], in test [14], in test [15], in test [16], in test [17] and in test [18] was inactive. Moreover, the result in [19] was inactive.

Regarding `CC1(C)CC(N=C=O)CC(C)(CN=C=O)C1` (stereo not drawn), the outcome in [1], in test [2], in [3], in [4], in test [5] and in [6] was inactive. The result in test [7], in test [8], in test [9], in test [10], in [11] and in test [12] was inactive. Also, the result in test [14], in test [15], in [16], in test [17], in [18] and in test [19] was inactive. The AC50 in [13] is 6.43 µM (active).

Turning to `NS(=O)(=O)c1cc2c(cc1Cl)NCNS2(=O)=O`, the result in test [1], in test [2], in test [3], in test [4], in test [5] and in [6] was inactive. Also, the result in test [7], in test [8], in test [9], in test [10], in [11] and in [12] was inactive. Moreover, the result in test [13], in test [14], in test [15], in [16], in test [17] and in test [18] was inactive. In addition, the result in test [19] was inactive.

On to `Cc1cccc(Nc2cc(Cl)nc(SCC(=O)O)n2)c1C`, for which the result in test [1], in [2], in test [3], in test [4], in test [5] and in [6] was inactive. For the same compound, the result in [7], in [8], in [9], in [10], in test [11] and in test [12] was inactive. Further, the result in test [13], in test [14], in test [15], in test [16], in test [17] and in test [18] was inactive. Further, in [19], the result was inactive.

As to `CC(C)(C)c1cc(O)c(C(C)(C)C)cc1O`, the result in test [1], in test [3], in test [4], in test [5], in test [6] and in [7] was inactive. The outcome in [8], in test [10], in test [11], in [12], in test [13] and in test [14] was inactive. The outcome in test [15], in [16], in test [17] and in test [18] was inactive. Moreover, the figures for the AC50 in test [2], in [9] and in test [19] were 6.44 µM (active), 15.7 µM (active) and 4.92 µM (active), respectively.

Regarding `Cc1ccc(Cl)cc1`, the result in test [1], in [2], in test [3], in [4], in test [5] and in test [6] was inactive. Also, the outcome in test [7], in test [8], in test [9], in test [10], in test [11] and in test [12] was inactive. Further, the result in [13], in test [14], in [15], in [16], in [17] and in test [18] was inactive. Besides, in test [19], the outcome was inactive.

What is called AC50 is the concentration at which the activity in the assay is half-maximal.
